Screening results as filed in PubChem.
G9a block – qHTS Assay for Inhibitors of Histone Lysine Methyltransferase G9a; Histone-lysine N-methyltransferase EHMT2 (Homo sapiens), Q96KQ7; G9a H3K9 monomethylation, AlphaScreen, 2 h; Potency, µM (top dose mostly 102 µM), for the others: top-dose activity, negative = inhibition, usual class: inhibitors; 350,000 tested, 8.8% active; AID 504332, 2011; further: on the % scale 0 is the no-effect control and ±100 the full control effect; nearly all actives have a fitted effect of over 75% in size
Target sequence (Q96KQ7 913-1193 limits assumed): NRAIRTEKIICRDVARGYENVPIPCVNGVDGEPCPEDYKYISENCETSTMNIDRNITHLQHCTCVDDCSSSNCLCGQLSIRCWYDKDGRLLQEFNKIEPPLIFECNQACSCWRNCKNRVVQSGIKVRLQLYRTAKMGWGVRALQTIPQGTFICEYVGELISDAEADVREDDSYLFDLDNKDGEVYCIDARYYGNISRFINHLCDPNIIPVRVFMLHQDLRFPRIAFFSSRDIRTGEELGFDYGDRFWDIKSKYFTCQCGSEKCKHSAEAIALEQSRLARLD
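Enzyme 20 nM + cpd, 15 min RT; add b-H3K9 pep 500 nM / SAM 20 uM; 2 h RT; anti-H3K9me1 Ab 0.5 ug/mL + SA donor / anti-rabbit acceptor beads 20 ug/mL each, 10 min; AlphaScreen read.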
BAZ2B block – qHTS Assay for Inhibitors of BAZ2B; Bromodomain adjacent to zinc finger domain protein 2B (Homo sapiens), Q9UIF8; 360,000 tested, 4.4% active; Potency, µM (doses to about 114 µM), for the others: at the highest dose activity change, negative = inhibition, hits mostly inhibitors; AID 504333, 2011; AlphaScreen BAZ2B-H3K14Ac peptide displacement; further: on the % scale 0 is the no-effect control and ±100 the full control effect; nearly all actives have a fitted effect of over 60% in size
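Inhibition is scored as reduced AlphaScreen emission. The BAZ2B/b-H3(5-23)K14Ac complex (50 nM each) in PBS pH 7.4, 0.01% Tween-20 meets compound (up to 110 uM) for 30 min at RT before bead addition.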
PLK1 PBD block – qHTS for Inhibitors of PLK1-PDB (polo-like kinase 1 - polo-box domain): Primary Screen. Potency, µM, inactives show max response, negative = inhibition, hits mostly inhibitors. AID 720504, 2013. Serine/threonine-protein kinase PLK1 (Homo sapiens), P53350. 360,000 tested, 2.8% active. Plk1 PBD binding of FITC phosphopeptide, fluorescence polarization; further: series mostly up to about 57 µM; on the % scale 0 is the no-effect control and ±100 the full control effect; nearly all actives have a fitted effect of over 65% in size
ALOX12 inh – Primary qHTS assay for inhibitors of human arachidonate 12S-lipoxygenase (ALOX12): Round 2; Potency, µM (top dose mostly 108 µM), for inactives: at the highest dose activity change, negative = inhibition, usual class: inhibitors; purified 12hLO, xylenol orange hydroperoxide absorbance; AID 1671190, 2021; 580,000 tested, 1.1% active; Polyunsaturated fatty acid lipoxygenase ALOX12 (Homo sapiens), P18054; further: on the % scale 0 is the no-effect control and ±100 the full control effect
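Hydroperoxide product was detected by ferrous iron/xylenol orange as the 573 to 405 nm absorbance ratio. Arachidonic acid at 40 uM (final) was turned over for 30 min at room temperature by 150 nM human 12hLO, pH 7.0 Hepes buffer, after 15 min compound preincubation.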
JMJD2A Tudor – qHTS Assay for Inhibitors of JMJD2A-Tudor Domain; 390,000 tested, 4.4% active; AID 504339, 2011; AlphaScreen JMJD2A-Tudor / H3K4me3 peptide binding; Potency, µM (top dose mostly 114 µM), for inactives: at the top dose activity change, negative = inhibition, hits mostly inhibitors; Lysine-specific demethylase 4A (Homo sapiens), O75164; further: on the % scale 0 is the no-effect control and ±100 the full control effect; nearly all actives have a fitted effect of over 50% in size
HP1b binding inh – HTS for Inhibitors of HP1-beta Chromodomain Interactions with Methylated Histone Tails; 390,000 tested, 0.56% active; AlphaScreen HP1-beta / biotin-H3K9me3 peptide binding; Potency, µM (highest dose often 114 µM), for inactives: at the highest dose activity change, negative = inhibition, most hits filed as inhibitors; AID 540317, 2011; further: nearly all actives have a fitted effect of over 70% in size
Target sequence (P83916 whole entry, looked up): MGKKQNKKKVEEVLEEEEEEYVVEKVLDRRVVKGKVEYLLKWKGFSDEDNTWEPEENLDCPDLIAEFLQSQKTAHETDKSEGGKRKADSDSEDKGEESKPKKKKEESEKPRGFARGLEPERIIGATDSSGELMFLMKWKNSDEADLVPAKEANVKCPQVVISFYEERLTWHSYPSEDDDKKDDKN
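HP1-beta protein (50 nM final) preincubated 30 min at room temperature with biotinylated H3(1-18)K9me3 peptide (50 nM) in PBS pH 7.4, 0.01% Tween-20, then compound added for 30 min. AlphaScreen streptavidin donor/nickel chelate acceptor beads (10 ug/mL final), 30 min dark, luminescence read.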
* = called active by the depositor; i = inactive; u = inconclusive; x = no result shown; ! = a repeat was not active; [ ] = remark or other dose. The list is not random: actives were taken first. Their share in the collection is about 9%. The call rests on the fitted dose curve; in most records, active means well fitted curve in the direction sought with a large enough effect; inconclusive means small, poorly fitted or top-dose-only effect, or another doubt; inactive means no such curve, though single readings can be large; an effect the other way counts as inactive or inconclusive. Potency means the concentration at half of the fitted maximal effect.

SMILES	G9a block	BAZ2B block	PLK1 PBD block	ALOX12 inh	JMJD2A Tudor	HP1b binding inh
CCOc1ccc(NS(=O)(=O)c2ccc(OCC)c3ncccc23)cc1	6.0%	-6.6%	-4.1%	8.1%	-11.3%	6.2%
COc1ccc2[nH]cc(CCNc3cc(-c4ccc5c(c4)OCO5)ncn3)c2c1	6.5%[0.501 µM]	x	x	u	x	x
COc1cc(CCC(=O)Nc2c(C(=O)N3CCN(c4ccccc4)CC3)oc3ccccc23)on1	u	u	-12.5%	8.9%	u	16.8%
CCC1C/C(=C/c2ccco2)C(=O)/C(=C/c2ccco2)C1 (configuration not stated)	31.6µM*	28.2µM*	x	x	x	x
CCCn1c(N)c(C(=O)CSc2nnc3ccccn23)c(=O)[nH]c1=O	x	x	-5.4%	-5.1%	-16.7%	19.9%
CC1=CC(C)(C)Nc2ccc(C)cc21	44.7µM*	50.1µM*	-0.8%	u	u	7.3%
COc1ccc(NC(=O)CC(NCCc2ccccc2)C(=O)O)c(OC)c1 (configuration not stated)	28.2µM*	-29.8%	-8.7%	-3.8%	4.47µM*	-4.6%
CC(=O)N1c2ccc(S(=O)(=O)NCC3CCC(C(=O)NC4CCC(C)CC4)CC3)cc2CC1C (configuration not stated)	-8.1%	-0.4%	-7.9%	1.3%	-17.6%	24.8%
Cc1ccc(/C=C/C(=O)OCC(=O)c2ccc3c(c2)NC(=O)CO3)o1	x	x	-6.2%	-13.5%	-22.8%	-6.3%
CCc1ccc(NC(=O)Cn2nc(C(F)(F)F)c3c2CCC3)cc1	9.8%[2.33 µM]	-5.8%	-0.3%	6.4%	-15.1%	37.3%
O=C(c1cc2nc(-c3ccc(Cl)cc3)cc(C(F)(F)F)n2n1)N1CCOCC1	x	4.3%	-11.0%	-11.0%	-0.3%	80.7%
O=C(Nc1ccc(F)cc1)Nc1cc(S(=O)(=O)N2CCOCC2)ccc1N1CCCC1	35.5µM*	u	-4.8%	i	-14.7%	15.5%
Cc1cc(O)cc(O)c1C(=O)Cc1cscn1	-45.9%	-29.9%	2.0%	0.0%	-8.2%	12.8%
O=C(CCN1C(=O)C2C3C=CC(C3)C2C1=O)Nc1nccs1 (configuration not stated)	-25.2%	-2.2%	29.9µM*	-0.5%	11.0%[11.4 µM]	-5.1%
CCCCCC(=O)OC(CN1CCCCCC1)CN1CCCC1=O (configuration not stated)	x	1.6%	-1.4%	u	-25.2%	30.1%
COc1ccc(/C=C2\S/C(=N/S(=O)(=O)c3cccs3)NC2=O)cc1	u	x	23.8µM*	39.8µM*	-34.3%	14.7%
NC1=NC(=O)/C(=C\c2cccs2)S1	10.7%[59 µM]	10.5%	-3.1%	-21.9%	-9.1%	10.8%
S=C(NCCc1ccc(Cl)cc1)Nc1ccc(Nc2ccccc2)cc1	x	x	x	28.2µM*	x	x
CCCC(=O)Nc1ccc2c(c1)nc1n2CCN(CCOC)C1	25.1µM*	-0.5%	-13.2%	u	-9.8%	44.8%
O=C(c1ccc2c(c1)OCO2)N1CCn2c(nnc2C2CCCNC2)C1 (configuration not stated)	x	x	x	2.4%[6.33 µM]	x	x
COc1ccc(S(=O)(=O)N(C)CC(=O)NCCC2=CCCCC2)cc1OC	u	-12.6%	-9.7%	4.7%	-9.9%	4.9%
CCC(C)NC(=O)c1cn(CC)c2ccc(S(=O)(=O)N3CCCCC3)cc2c1=O (configuration not stated)	-0.2%	-19.3%	-9.3%	u	0.7%	32.1%
CCN(CCCNC(=O)C1CCN(S(=O)(=O)N2CCOCC2)CC1)c1cccc(C)c1	35.5µM*	-33.4%	-5.4%	-11.7%	u	7.5%
COc1ccc(C(=O)COC(=O)c2ccccc2O)c(OC)c1	-32.4%[59 µM]	50.1µM*	-9.0%	58.9%	u	28.1%
Cc1ccc(S(=O)(=O)c2nc(-c3ccccc3)oc2NCc2cccnc2)cc1	50.1µM*	u	0.9%	7.8%	u	56.8%
SMILES	G9a block	BAZ2B block	PLK1 PBD block	ALOX12 inh	JMJD2A Tudor	HP1b binding inh
C=CCNC(=O)c1ccccc1NC(=O)C1CCN(S(=O)(=O)c2ccc(SC)cc2)CC1	10.0%	50.1µM*	-5.4%	u	-7.0%	-3.0%
O=C(NCc1ccc(F)cc1)C1CCN(C(=O)c2cnn(-c3ccccc3)c2-n2cccc2)CC1	9.2%[59 µM]	-3.2%	x	u	-18.8%	2.3%
CCN(CC)C(=O)N1CCCC(Cc2nncn2C(C)C)C1 (configuration not stated)	x	x	x	5.5%	x	x
Cc1cnc(C(=O)NC(C)CCc2ccccc2)cn1 (configuration not stated)	-1.4%	-8.8%	2.5%	-27.8%	8.6%	47.7%
Nc1ccc(Nc2ccccc2)c(S(=O)(=O)O)c1	44.7µM*	56.2µM*	-28.4%	u	u	-2.4%[57 µM]
COc1ccc(Br)c(C(=O)N2CCN(S(=O)(=O)/C=C/c3ccccc3)CC2)c1	0.5%	-16.0%	-7.9%	-5.9%	-21.2%	5.1%
COc1cc(CN2CC(=O)N(c3cccc(Cl)c3C)C2=S)cc(OC)c1OC	10.4%[2.33 µM]	-10.7%	-4.9%	0.0%	-12.4%	5.2%
O=C(COc1ccc2c(c1)CCC2)NCc1ccc(Cl)cc1	15.5%[59 µM]	0.8%	29.9µM*	-11.9%	-4.1%	4.8%
CCOc1ccc(OCCN2CCCCC2)cc1	7.94µM*	56.2µM*	-3.7%	-21.5%	10µM*	-11.3%
Cn1c(COc2ccccc2)nnc1SCC(=O)Nc1nnc(C2CC2)s1	x	x	29.9µM*	u	u	-21.6%[57 µM]
Cn1c(=O)c2c(ncn2CC(=O)Nc2ccccc2C(=O)NCC2CCCO2)n(C)c1=O (configuration not stated)	x	x	x	29.0%	x	x
C=CCOc1ccc(CNn2cn[nH]c2=S)cc1	20µM*	-1.6%	-4.2%	u	31.6µM*	24.7%
COc1ccc(NC(=O)N2CCc3c(C(=O)Nc4ccccc4)cccc32)cc1	x	x	x	1.0%	x	x
CC(C)NCC(O)c1cc(O)cc(O)c1 (configuration not stated)	25.1µM*!	1.9%	-6.1%	13.1%	-0.7%	20.6%
CCN1CCN(CC(=O)Nc2ccc(N(C)C)cc2)CC1	u	u	-1.8%	u	7.08µM*	-4.1%
Cc1cnc(-n2ncc(C(=O)NCc3ccncc3)c2-c2cccs2)nc1-c1ccc(F)cc1	x	x	x	-1.1%	x	x
Cc1ccc(-n2c(N)c(C(=O)N3CCOCC3)sc2=S)cc1	u	-5.3%	15µM*	u	u	-15.0%
COCCCNC(CC(=O)Nc1ccc(OC)cc1OC)C(=O)O (configuration not stated)	u	-8.2%	-2.2%	u	10µM*	-18.7%
CC(=O)NNS(=O)(=O)c1ccccc1[N+](=O)[O-]	6.1%[59 µM]	12.7%	-10.4%	1.7%	-19.5%	-5.2%
CCOc1ccc(CCNC(=O)c2nc(-c3cccc(F)c3)n3c2CCCCC3)cc1OCC	28.2µM*	17.8µM*	x	-3.6%	50.1µM*	u
Cc1cc(C)nc(NC2=NCCN2C(=O)NC2CCCCC2)n1	8.8%[12.7 µM]	6.1%	7.52µM*	-1.8%	-13.7%[11.4 µM]	0.8%
